HCV inhibitor: HCV inhibition; Huh7.5.1 HCVcc-Cre infection, luciferase reporter, 44 h; Potency, µM (series often up to 41.8 µM), for inactives: top-dose activity change, negative = inhibition, usual class: inhibitors; 340,000 compounds, 3.4% hits; AID 651820; active means well fitted inhibition curve with a large enough effect; inconclusive means small, poorly fitted or top-dose-only effect, or another doubt; inactive means no such curve, though single readings can be large or run the other way; further: potency means the concentration at half of the fitted maximal effect; on the % scale 0 is the no-effect control and ±100 the full control effect
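Cells seeded at 1,000/well and cultured 4 h, then compounds added followed by HCVcc-Cre virus (~0.5 moi). After 44 h further culture, luciferase substrate was added, plates held 15 min at room temperature, and luminescence read for 15 sec.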
Marburg entry inh: inhibitors of Marburg virus binding or cell entry | Marburg virus pseudotyped entry inhibition, cell reporter | Potency, µM (titrated, usually from 37.8 µM), for inactives: at the highest dose activity change, negative = inhibition, most hits filed as inhibitors | 300,000 compounds, 1.8% hits | AID 540276; calls by dose curve; tested in HEK293 cells; further: potency means the concentration at half of the fitted maximal effect; on the % scale 0 is the no-effect control and ±100 the full control effect
Shiga inhibitor: Shiga toxin inhibition; Vero cells, Shiga toxin protein synthesis inhibition reporter; inhibition, % at 38.7 µM; 290,000 compounds, 9.2% hits; AID 2315; in the data active means inhibition mostly above about 28%, no sharp cut-off; inactive means mostly below about 43%; further: 0% is about no effect
Lassa entry inh: inhibitors of Lassa virus binding or cell entry. Lassa virus pseudotype entry inhibition, cell reporter. Potency, µM (series often up to 37.9 µM), inactives show at the top dose activity change, negative = inhibition, most hits filed as inhibitors. AID 540256. 300,000 compounds, 1.2% hits; calls by dose curve; tested in HEK293 cells; further: potency means the concentration at half of the fitted maximal effect; on the % scale 0 is the no-effect control and ±100 the full control effect; nearly all actives have a fitted effect of over 50% in size
FMDV antiviral: blocks foot and mouth disease virus | 410,000 compounds, 1.2% hits | Potency, µM (top dose mostly 57.9 µM), without a hit: top-dose activity change, negative = inhibition, most hits filed as inhibitors | AID 1159524 | FMDV antiviral cell-based qHTS; calls by dose curve; tested in HEK293T cells; further: read-out not given here; potency means the concentration at half of the fitted maximal effect; on the % scale 0 is the no-effect control and ±100 the full control effect; nearly all actives have a fitted effect of over 45% in size
CHX counter: counter-screen hit for Shiga toxin inhibitors, cycloheximide; 300,000 compounds, 12% hits; AID 2314; cell reporter, cycloheximide protein synthesis inhibition counterscreen; max response, %; in the data active means max response mostly above about 13%, no sharp cut-off; inactive means mostly below about 14%; further: read at 38.3 µM for the half of the compounds with a filed dose; 0% is about no effect
Active calls of the source: *; ? = inconclusive; · = not tested or not shown; [ ] = remark or other dose. In the library only some 13% were active in any assay of this set; here they are far more common.

SMILES	HCV inhibitor	Marburg entry inh	Shiga inhibitor	Lassa entry inh	FMDV antiviral	CHX counter
COc1ccc(/C=C2\SC(=S)N(CCC(=O)N3CCOCC3)C2=O)cc1	-27.0%	-21.4%	7.5	15.8%	26.9%	-3.0
COC(=O)C(=Cc1ccccc1[N+](=O)[O-])C(=O)OC	?	·	-0.6	·	15.8µM*	8.3
Cc1c(C(=O)OC2CCC(C)CC2)[nH]c2c1C(=O)CCC2 (centres undefined)	-3.2%	?	76.1*	?	21.5%	43.3*
CCOC(=O)C1CCN(C(=O)COc2ccc([N+](=O)[O-])cc2)CC1	-2.2%	13.9%[46.1 µM]	-11.1	-5.0%[46.1 µM]	-20.2%	1.6
O=C(NNc1ccccc1[N+](=O)[O-])Nc1cccc(Cl)c1	0.1%	·	81.0*	·	-1.8%	47.5*
COC(=O)[C@]12CCCCC=C1N(Cc1ccco1)C(=O)[C@H](CC(=O)NCc1cccs1)C2	·	·	·	·	-14.6%	·
COc1cc(NS(=O)(=O)c2ccc(Cl)cc2)c(C(=O)O)cc1OC	2.7%	8.8%	-19.5	-14.2%	-9.2%	-1.2
Cc1onc(-c2ccccc2Cl)c1C(=O)Nc1ccc(Cl)cn1	3.2%	·	12.5	·	-8.2%	10.5*
N#Cc1ccc(CSc2nnc(NC(=O)C3CC(=O)N(c4ccc5c(c4)OCCO5)C3)s2)cc1 (centres undefined)	0.2%	-5.2%[46.1 µM]	-2.5	-1.8%	6.9%	10.9*
c1cc2c3c(cccc3c1)NC1(CCCC1)N2	-12.0%	-22.0%	·	8.2%	-1.4%	·
CCC(=O)c1ccc(OCc2ccc(C(=O)OC)cc2)cc1	5.7%	10µM*	100.1*	?	?	113.0*
CN(CC(=O)Nc1ccc(F)cc1)C(=O)Cc1ccsc1	-10.0%	·	·	·	-2.5%	·
CCn1cc(Br)c(C(=O)NN)n1	-1.1%	?	71.1	5.0%	24.3%	58.5*
COc1ccccc1NC(=O)c1ccc(NC(=O)CN(C)Cc2ccccc2F)cc1	?	?	-2.4	?	-6.9%	8.3
CC(OC(=O)C1CCCCC1)c1nc2ccccc2[nH]1 (centres undefined)	-0.2%	?	-14.9	-18.2%	-20.2%	-5.5
O=C(Nc1ccccc1)Nc1cccc(Cl)c1	?	-5.6%	106.9*	1.4%	0.0%	55.6*
CCOC(=O)C(O)(c1ccc(NC(=S)NC(=O)c2ccc(Cl)cc2Cl)c(C)c1)C(F)(F)F (centres undefined)	?	?	-3.9	10.3µM*	?	-1.7
Cc1cc(C(=O)CSc2nc3ccccc3o2)c(C)n1CC1CCCO1 (centres undefined)	?	?	78.0*	?	?	66.7*
CCC(=O)c1cc2c(cc1NC(=O)c1ccccc1F)OCCO2	·	6.5%[46.1 µM]	·	-20.9%[46.1 µM]	-11.8%	·
Cc1cccc(N2CCN(C(=O)CS(=O)(=O)Cc3nc(-c4ccccc4F)oc3C)CC2C)c1 (centres undefined)	12.6µM*	-9.8%	-0.5	·	35.5µM*	-2.3
COc1ccc(OC)c(/C=N/NC(=O)c2ccc(=O)[nH]n2)c1	9.2%	·	-3.9	·	-14.3%	-1.8
COc1ccc(-c2csc(N3CCC(c4ccccc4)CC3)n2)cc1	8.2%	12.8%[46.1 µM]	-3.4	3.5%[46.1 µM]	0.5%	-3.2
CCN(CC)c1ccc(NC(=O)CN(C)Cc2cccs2)cc1	-7.9%	-9.3%[46.1 µM]	23.5	-10.3%	-18.9%	9.7
CCOC(=O)c1ccc2[nH]c3c(c2c1)CCCC3	6.8%	·	86.8*	·	65.7%	51.0*
N#Cc1nc(-c2ccco2)oc1NCc1ccco1	-24.8%	10.3%	14.7	?	3.1%	6.9
SMILES	HCV inhibitor	Marburg entry inh	Shiga inhibitor	Lassa entry inh	FMDV antiviral	CHX counter
COc1ccc(S(=O)(=O)N2CCN(Cc3c[nH]c4ccccc34)CC2)cc1	8.1%	5.8%[46.1 µM]	-7.0	11.3%	-18.1%	-1.2
Cc1cccc2sc(NC(=O)C3CCCO3)nc12 (centres undefined)	?	23.6%	110.8*	-16.9%	·	32.3*
O=c1[nH]c(CSc2nc3ccccc3s2)nc2ccccc12	-9.0%	·	52.4*	·	15.8%	29.9*
c1ccc(-c2ccc(OCCOCCn3cncn3)cc2)cc1	-8.4%	-9.5%[46.1 µM]	56.9*	5.2%	21.7%	34.6*
Cc1ccc(NC(=S)N2CCCC2)cc1Cl	9.2%	18.9%[46.1 µM]	18.0	?	28.8%	16.1
O=C1CCC(=O)N1CCCCCc1nc(-c2ccccc2)no1	-22.6%	-0.5%	64.5	-7.5%	-5.2%	40.9*
Cc1csc(SCC(=O)Nc2sccc2C(N)=O)n1	15.9%	?	67.9*	0.3%	21.7%	36.3*
COc1ccc(NC(=O)C(=S)N2CCCC2)cc1	16.5%	?	35.1	?	59.6%	30.3*
CN1CCc2c(sc(NC(=O)Cc3ccccc3)c2C(N)=O)C1	5.6%	·	11.0	·	-24.3%	-1.5
Oc1ccc2c(c1-c1c(O)c(Br)cc3c1CCCC3)CCCC2	·	26.3%[14.2 µM]	·	·	·	·
CCCn1c(C)cc(C(=O)COC(=O)c2cc(S(=O)(=O)NCC(C)C)c(Cl)cc2Cl)c1C	10µM*	-14.7%	-9.1	?	26.4%	14.0
NC1(C#Cc2ccc3c(=O)c4ccccc4sc3c2)CCCCC1	-7.9%	·	·	·	-18.6%	·
COc1ccc(C(=O)Nn2c(SCC(=O)NC3CCCC3)nc3ccccc3c2=O)cc1	5.7%	?	46.5	?	17.8µM*	68.9*
COc1ccc(CCC(=O)Nc2ccc(C)c(S(=O)(=O)N(C)C)c2)cc1OC	?	11.2µM*	-6.1	-0.9%	10µM*	-1.6
O=C(Nc1ccccc1)c1cnc2n(c1=O)CCS2	16.1%	0.9%	46.6	-0.9%	39.8%	15.2
CCc1nccn1CCC(=O)N1CCCC(Nc2ccc(F)cc2)C1 (centres undefined)	-0.1%	·	-6.3	·	1.3%	-1.9
CCc1ccc(C(=O)Cc2cc3cccc(OC)c3oc2=O)cc1	-9.1%	·	64.3*	·	70.5%	28.3*
COc1cccc2cc(CC(=O)c3ccc(C)c(C)c3)c(=O)oc12	-28.5%	·	-7.0	·	46.7%	10.9
CCCNC(=O)c1ccc2c(=O)c(O)c(-c3ccc(Cl)c([N+](=O)[O-])c3)[nH]c2c1	5.01µM*	·	1.6	·	-14.3%	-3.1
CC1(C)N([O-])[N+](=O)C1(C)Br (centres undefined)	·	·	·	·	-3.8%	·
CC(=O)c1sc(NC(=O)COc2ccc(C(C)C)c(C)c2)nc1C	2.51µM*	23.2%[46.1 µM]	-5.7	3.9%	-26.8%	1.6
Cc1ccc(CSCC(=O)NCc2ccco2)cc1	1.2%	-11.3%	25.3	1.41µM*	3.5%	11.3
COc1ccc(-c2cc(C(=O)N3CCCC3)c3ccccc3n2)cc1	-28.5%	·	44.8*	·	13.8%	36.4*
Cc1nc2nc(-c3ccc(Cl)cc3)cn2nc1C	0.1%	-11.7%	92.7*	?	?	38.5*
CC(=O)Nc1ccc(-n2c(CCC(=O)O)ccc2-c2ccc(C)cc2)cc1	·	23.7%[46.1 µM]	·	23.8%[46.1 µM]	3.4%	·
CCOC(=O)N1CCN(C(=O)c2ccc3c(c2)N(Cc2ccc(F)cc2)CCS3)CC1	?	·	0.8	·	-11.3%	1.7

Source: PubChem (National Center for Advancing Translational Sciences (NCATS))
